The supplement of paper PMC10981050
Where “and” joins values, the source holds several entries; their conditions need not be identical. Equal values may be shown once. Where a name gives a salt, the structure may show the parent alone.

Key:
Assay in all cases: cell viability relative to vehicle control; higher = less cytotoxic
Settings in all cases: 10 µM
K562 = tested on: K562
Procedure, shortened: (§1)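 Four leukaemia lines, as CRISPR-edited mutant clones and isogenic wild-type clones, were tested against Selleck bioactive, kinase and epigenetic probe libraries after removal of identity-inconsistent compounds. Cells were exposed to a single 10 µM dose for 48 h, and CellTiter-Glo luminescence was then read. Viability was calculated relative to the on-plate vehicle control.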

MARIMO = tested on: MARIMO
Procedure, shortened: as §1

MOLM14 = tested on: MOLM14
Procedure, shortened: as §1

OCI-AML2 = tested on: OCI-AML2
Procedure, shortened: as §1

| SMILES | cell viability (K562; SRSF2 genotype: SRSF2 P95H/wt) | cell viability (K562; SRSF2 genotype: SRSF2 wt/wt) | cell viability (MARIMO; SRSF2 genotype: SRSF2 P95H/wt) | cell viability (MARIMO; SRSF2 genotype: SRSF2 wt/wt) | cell viability (MOLM14; SRSF2 genotype: SRSF2 P95H/wt) | cell viability (MOLM14; SRSF2 genotype: SRSF2 wt/wt) | cell viability (OCI-AML2; SRSF2 genotype: P95H/wt) | cell viability (OCI-AML2; SRSF2 genotype: wt/wt) |
| --- | --- | --- | --- | --- | --- | --- | --- | --- |
| CC(=O)O[C@H]1C(=O)[C@@]2(C)[C@H]([C@H](OC(=O)c3ccccc3)[C@]3(O)C[C@H](O)C(C)=C1C3(C)C)[C@]1(OC(C)=O)CO[C@@H]1C[C@@H]2O | 93.5% and 95% | 102% | 100% | 96.6% | 104% | 102% | 104% | 97.3% |
| CCN(C)C(=O)Oc1cccc([C@H](C)N(C)C)c1 [Rivastigmine tartrate (Exelon)] | 103% and 106% | 101% | 101% | 105% | 99.5% | 108% | 104% | 113% |
| O=C(NCC1CCOCC1)c1cnc(Nc2ccc(Cl)cc2Cl)nc1C(F)(F)F | 95% and 97.7% | 98% | 93.5% | 104% | 103% | 104% | 98.5% | 102% |
| CC1CCC2N(C1)CC1C3CC4C(CC(=O)C5CC(O)CCC54C)C3CCC1C2(C)O (stereo not given) [Peiminine] | 92.5% and 90.8% | 86.1% | 107% | 109% | 87% | 75.6% | 46.2% | 58.8% |
| Cc1sc2c(c1C)C(c1ccc(Cl)cc1)=NC(CC(N)=O)c1nnc(C)n1-2 (stereo not given) | 65.2% and 63.5% | 69.8% | 30% | 36.7% | 20.1% | 20.3% | 15.3% | 29.4% |
| O=S(=O)(F)Cc1ccccc1 [PMSF (Phenylmethylsulfonyl Fluoride)] | 95.7% and 94.9% | 97% | 100% | 99.5% | 99.3% | 102% | 102% | 96.1% |
| C[C@@H]1O[C@@H](O[C@H]2C[C@@H](O)[C@]3(CO)[C@H]4[C@H](O)C[C@]5(C)[C@@H](C6=CC(=O)OC6)CC[C@]5(O)[C@@H]4CC[C@]3(O)C2)[C@H](O)[C@H](O)[C@H]1O [Ouabain] | 10.4% and 12.3% | 12.4% | 10.7% | 4.01% | 3.34% | 0.78% | 0.73% | 2.79% |
| C[C@]12CC[C@H](O)C[C@@]1(O)CC[C@@H]1[C@@H]2CC[C@]2(C)[C@@H](C3=CC(=O)OC3)CC[C@]12O [Periplogenin] | 8.32% and 13% | 12.9% | 14.3% | 11.9% | 7.26% | 1.77% | 4.72% | 8.91% |
| Cl[TeH]1(Cl)(Cl)OCCO1.N | 86.8% and 76.3% | 75% | 78% | 83.5% | 71.3% | 74.3% | 76.1% | 84.1% |
| CN1CCCCC1Cn1cc(C(=O)c2cc([N+](=O)[O-])ccc2I)c2ccccc21 (stereo not given) | 83.1% and 88.8% | 87.2% | 84.2% | 103% | 3.13% | 2.06% | 76.2% | 65.5% |
| Cc1ccccc1-n1c(CF)nc2ccc(N)cc2c1=O [Afloqualone] | 88.1% and 90.6% | 86.5% | 84.5% | 95.7% | 93.2% | 96.2% | 110% | 94.4% |
| COC1=CC23CCN(C)C(Cc4ccc(OC)c(O)c42)C3=CC1=O (stereo not given) [Sinoacutine] | 110% and 102% | 101% | 103% | 101% | 108% | 103% | 101% | 104% |
| NCC(=O)O.[C-]#[O+].[C-]#[O+].[C-]#[O+].[Cl][Ru] | 104% and 93.3% | 96.2% | 88.5% | 99.2% | 88.6% | 90.8% | 91.9% | 114% |
| O=C(CBr)N1CC([N+](=O)[O-])([N+](=O)[O-])C1 | 86.2% and 82.7% | 81.4% | 85.5% | 101% | 88.6% | 88.7% | 94.3% | 114% |
| CNCC(O)c1ccc(O)cc1 (stereo not given) [Synephrine (Oxedrine)] | 106% and 102% | 94.5% | 103% | 98.5% | 97.4% | 101% | 98.4% | 106% |
| CCC(COC(=O)c1cc(OC)c(OC)c(OC)c1)(c1ccccc1)N(C)C (stereo not given) [Trimebutine maleate] | 99% and 90.6% | 98.2% | 87.9% | 90.3% | 88.9% | 98.2% | 89.9% | 97.4% |
| Nc1ncnc2c1ccn2[C@@H]1O[C@H]([C@H](O)c2ccccc2)[C@@H](O)[C@H]1O | 89.1% and 85% | 79.6% | 83.5% | 95.3% | 77.1% | 89.3% | 79% | 88% |
| COc1cc2c(cc1O)C[C@H]1c3c(cc(O)c(OC)c3-2)CCN1C [Boldine] | 99.6% and 100% | 99% | 94.1% | 88.6% | 96.5% | 101% | 95.3% | 91% |
| O=C1C2CCN(CC2)C1(CO)CO | 74.5% and 85.5% | 73.3% | 83.6% | 73.8% | 34.1% | 41.8% | 56.2% | 47% |
| O=C(O)CNC(=O)C1C(=O)N(C2CCCCC2)C(=O)N(C2CCCCC2)C1=O | 93.8% and 88.7% | 83.9% | 86.5% | 101% | 83.8% | 94.1% | 98.8% | 98.5% |
